MsrA inh – bovine MsrA enzyme inhibitors, primary screen, biochemical, absorbance, HTS; Methionine sulfoxide reductase A (Bos taurus); purified bovine MsrA, absorbance read-out; inhibition, % at 15.5 µM; actives 0.75% (n = 360,000); AID 651718, 2012;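 further: 0% = vehicle wells with enzyme and 100% = reference inhibitor wells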
OPRM1-OPRD1 inv – inverse agonists of MOR-DOR heterodimerization, primary screen, cell-based, luminescence; Mu-type opioid receptor (Homo sapiens) + Delta-type opioid receptor (Homo sapiens), …; cell-based MOR-DOR heterodimer luminescence, inverse agonism; inhibition, % at 9.3 µM; actives 0.21% (n = 340,000); in the data active means inhibition above about 22%, passing the limit was not always enough;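 further: 0% = cells with DMSO and 100% = wells without cells with DMSO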
HTR5A inv ctr – HTR5A inverse agonists in luminescence cell assay, primary screen, counter-screen for OPRM1-OPRD1 heterodimer inverse agonist project, full-deck HTS; inhibition, % at 9.3 µM; 5-hydroxytryptamine receptor 5A (Homo sapiens), P47898; AID 504634, 2011; HTR5A cell line, inverse agonism; actives 0.083% (n = 340,000); in the data active means inhibition mostly above about 23%, no sharp cut-off; inactive means mostly below about 18%;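 further: 0% = cells with DMSO and 100% = no-cell wells with DMSO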
HTR5A ag ctr – HTR5A agonists in luminescence cell assay, primary screen, counter-screen for OPRM1-OPRD1 heterodimer agonist project, full-deck HTS | 5-hydroxytryptamine receptor 5A (Homo sapiens), P47898 | cell-based | activation, % at 9.3 µM | actives 0.61% (n = 340,000); in the data active means activation mostly above about 9.5%, no sharp cut-off; inactive means mostly below about 7.6%;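 further: 0% = cells with vehicle only and 100% = reference agonist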
MOR-DOR ag – agonists of OPRM1-OPRD1 heterodimerization, primary screen, cell-based, luminescence | cells | actives 0.3% (n = 340,000) | Mu-type opioid receptor (Homo sapiens) + Delta-type opioid receptor (Homo sapiens), … | activation, % at 9.3 µM; in the data active means activation above about 18%;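 further: 0% = vehicle-treated cells and 100% = reference agonist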
bovine MsrA act – bovine MsrA enzyme activators, primary screen, biochemical, absorbance, HTS; activation, % at 10.6 µM; actives 0.3% (n = 360,000); purified bovine MsrA, absorbance read-out; in the data active means activation above about 7.5%;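 further: 0% = vehicle and 100% = reference activator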
MsrA conf – bovine MsrA inhibitors, retest, confirmation, biochemical, absorbance, HTS. AID 651822, 2012. purified bovine MsrA, absorbance read-out. inhibition, % at 15.5 µM. shares compounds with MsrA inh. actives 41% (n = 2,300);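 further: coupled to thioredoxin reductase with NADPH and selenocystamine and DMSO as substrate; 0% = vehicle only and 100% = full effect of reference inhibitor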
Numbers without * were called inactive; / = not tested or not shown. This is a sample that favours compounds with a hit; in the whole collection about 1.9% have one here. Unless noted, no stated cut-off is given here; in the data, active means inhibition above about 4.5%; inactive means the rest.

SMILES	MsrA inh	OPRM1-OPRD1 inv	HTR5A inv ctr	HTR5A ag ctr	MOR-DOR ag	bovine MsrA act	MsrA conf
CN(C)/C=C/c1oc2ccc(O)cc2c1[N+](=O)[O-]	5.5*	41*	30*	-11	-8	-5	4
COc1ccc(C(=O)/C=C/Nc2cc(C)on2)cc1	6.6*	-6	4	-2	1	-5	6.2*
CCOC(=O)C(=CNc1ccc(C#N)cc1)C(=O)OCC	7.1*	3	-7	3	-1	-8	5.5*
COc1ccc(N=C2C(=O)N3c4c(cccc42)C(C)=CC3(C)C)cc1	0	25	16	-4	-5	-7	/
COC(=O)[C@]12C[C@H](CC(=O)NCCc3ccccc3OC)C(=O)N(Cc3ccc4c(c3)OCO4)C1=C[C@H](COCc1ccccc1)O[C@@H]2C	1	/	/	/	/	/	/
CCOc1cc(/C=N/N=C2/NC(=O)C(CC(=O)O)S2)ccc1OCc1ccccc1Cl (stereo not given)	6.8*	16	2	-3	-3	-4	4.8*
CN(C)c1ccc(/C=N/NC(=O)CCc2c[nH]c3ccccc23)cc1	5.5*	2	9	3	0	-2	3
Cc1onc(-c2ccccc2)c1C(=O)N/N=C/c1ccc(O)c([N+](=O)[O-])c1	5.5*	3	0	0	-1	-7	4
CC(=O)Nc1ccc(NC(=O)/C=C/c2ccc3c(c2)OCO3)cc1	5.5*	1	-10	3	0	-5	4
Cc1ccc2nc(C)c(C(=O)N/N=C/c3cccs3)n2c1	3	9	17	3	-1	-7	/
Nc1ccc(C(=O)C(=O)c2ccc(N)cc2)cc1	7.5*	13	2	-1	-2	-6	6.8*
COc1ccc(/C=N/NC(=O)c2cccc(NC(=O)c3ccccc3Cl)c2)c(OC)c1	5.3*	-11	6	-2	2	-15	2
COc1ccc(C2=CC(=O)CC(C)(C)C2)cc1OC	4.8*	4	-18	-1	-1	-11	2
O=C(N/N=C\C=C\c1ccc2c(c1)OCO2)C1COc2ccccc2O1 (stereo not given)	4.8*	9	9	8	-1	-11	3
Cn1cnnc1SC/C(O)=C(\C#N)c1nc2ccccc2[nH]1	4.8*	7	-4	2	-1	-8	2
COc1ccc(/C=N/NC(=O)c2ccc(CSc3nncn3C)cc2)cc1OC	4.8*	17	-2	1	-3	-6	4
CCCCCCCCCCCCCCCC[n+]1cccc(C(=O)N(CC)CC)c1	-1	7	4	-1	-1	-4	/
COc1ccc(C(CCN(Cc2ccc(OC)c(OC)c2)C(C)=O)c2ccccc2)cc1 (stereo not given)	-2	8	10	-4	-1	-2	/
CCn1c(C)nc2cc(C(=O)N/N=C/c3ccc(N4CCOCC4)cc3)ccc21	5.5*	-3	-20	8	1	-6	6.0*
Cc1nc(Cl)cc(N/N=C/c2ccc(O)cc2O)n1	5.7*	-3	-1	0	1	-9	6.2*
Cn1c(=O)c2cc(NC(=O)CCc3ccccc3)ccc2n1-c1ccccc1F	0	/	/	/	/	-1	/
COc1cc(N2C[C@@]3(O)CC[C@@H](O)[C@@H](OC)[C@@H]3[C@@](C)(O)[C@@H]2CC=C(C)C)cc(OC)c1OC	1	/	/	/	/	/	/
O=C(N[C@@H](Cc1ccccc1)c1nc2ccccc2[nH]1)c1ccc([N+](=O)[O-])cc1	-1	/	/	/	/	/	/
CCCc1c(C(=O)N/N=C/c2ccc(C)o2)nnn1-c1nonc1N	5.0*	/	/	/	/	-9	4.6*
COc1cc(OC)c(/C=N/NC(=O)c2ccncc2)cc1Br	5.2*	/	/	/	/	-4	4
SMILES	MsrA inh	OPRM1-OPRD1 inv	HTR5A inv ctr	HTR5A ag ctr	MOR-DOR ag	bovine MsrA act	MsrA conf
O=C(N[C@@H](Cc1cccnc1)C(=O)N1CCC[C@H]1C(=O)NCCc1ccccc1Cl)c1ccco1	0	/	/	/	/	/	/
O=C(O)c1ccc(N/N=C2/CCCc3ccccc32)cc1	5.8*	9	-5	5	-2	-11	7.0*
CC(=O)c1ccc(N2CCN(C(=O)C(=O)c3cn(CC(=O)N4CCOCC4)c4ccccc34)CC2)cc1	6.8*	/	/	/	/	-5	5.6*
O=C(N/N=C/c1ccc(-c2ccccc2C(=O)O)o1)c1cccs1	6.8*	19	12	4	-4	-5	4.6*
COc1cc(Br)cc(/C=C/c2ccc3cccc(O)c3n2)c1OC	0	-1	9	-2	0	-2	/
COC(=O)c1cc2c(c3c4cc(OC)ccc4n(S(=O)(=O)c4ccccc4)c13)C(=O)N(Cc1ccc(C(F)(F)F)cc1)C2	0	/	/	/	/	/	/
C[C@@H]1COc2cccc(NCCCN3CCOCC3)c2S(=O)(=O)N1	0	/	/	/	/	/	/
CN(C)c1ccc(/C=N/NC(=O)c2ccccc2Cl)cc1	6.3*	1	-1	0	0	-3	5.0*
CSc1ccc(/C=N/Nc2nc(C)cc(=O)[nH]2)cc1	4.9*	16	-8	3	-3	-5	4
CN(C)c1ccc(/C=N/NC(=O)c2ccccc2)cc1	4.7*	5	-5	2	-1	-6	4
COC(=O)CCN(Cc1cccc(OC)c1OC)S(=O)(=O)c1ccccc1Br	-1	/	/	/	/	/	/
O=C(C[C@H]1CC[C@@H](NS(=O)(=O)c2ccccc2)[C@@H](CO)O1)NCc1ccc(Cl)c(Cl)c1	0	/	/	/	/	/	/
COC(=O)C1=C(C)N(Cc2ccccc2C(F)(F)F)C(=NCc2ccccc2)NC1c1ccc(F)cc1 (stereo not given)	0	/	/	/	/	/	/
COc1cccc(CNS(=O)(=O)c2ccccc2Br)c1	0	/	/	/	/	/	/
CCn1ccnc1CNCc1cn(-c2cc(C)ccc2C)nc1-c1ccccc1	3	-12	2	-4	2	-3	/
O=C(CNC(=O)c1ccco1)N=Nc1c(O)[nH]c2ccc([N+](=O)[O-])cc12	5.8*	19	-8	3	-3	-2	2
COc1cc(/C=N\Nc2nc3ccccc3o2)cc(OC)c1OC	5.2*	1	4	4	0	-4	3
COC(=O)C1=C(C)N(Cc2cccc(C(F)(F)F)c2)C(=NCC2CC2)NC1c1ccccc1 (stereo not given)	-1	/	/	/	/	/	/

Bioassay records (PubChem BioAssay)
